Source: PubChem BioAssay (National Center for Advancing Translational Sciences (NCATS))
Compounds with a hit are over-represented: about 9.8% of the library has one in this group of screens.
JMJD2E inh: qHTS Assay for Inhibitors of Human Jumonji Domain Containing 2E (JMJD2E) | Potency, µM (series often up to 57.1 µM), actives largely listed as inhibitors | JMJD2E catalytic domain, FDH-coupled NADH fluorescence (FDH is formaldehyde dehydrogenase) | Lysine-specific demethylase 4E (Homo sapiens), B2RXH2 | AID 2147, 2009 | actives 1.6% (n = 230,000); active = well fitted inhibition curve with a large enough effect, not every such curve was filed as active; inconclusive = small, poorly fitted or top-dose-only effect, or another doubt; inactive = no such curve, though single readings can be large or run the other way; also: nearly all actives have a fitted effect of over 50% in size
CBFb-RUNX1 inh: qHTS Assay for Compounds Blocking the Interaction Between CBF-beta and RUNX1 for the Treatment of Acute Myeloid Leukemia; AID 1477, 2009; Runt-related transcription factor 1 (Homo sapiens) + Core-binding factor subunit beta …; 230,000 tested, under 10 active; AlphaScreen CBFb-His/RUNX1-biotin binding, biochemical; Potency, µM (top dose mostly 59.8 µM), hits mostly inhibitors
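Compounds were screened at multiple concentrations against a preformed CBF-beta(His)/RUNX1(biotin) complex (30 nM of each) for 15 min at room temperature, followed by 90 min with nickel and streptavidin beads and AlphaScreen reading.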
HTT cytoprotect: qHTS Multiplex Assay to Identify Dual Action Probes in a Cell Model of Huntington: Cytoprotection (ATP); Potency, µM (doses to about 56.4 µM), hits mostly activators; AID 1471, 2008; actives 0.14% (n = 230,000); PC12 HTT-Q103 induced, cytoprotection, ATP luminescence, 40 h; also: nearly all actives have a fitted effect of over 45% in size
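Readout: ATPlite luminescence (ATP level). Model: stable PC12, inducible Htt exon1 Q103-GFP. Inducer: tebufenozide, 100 nM final. Compounds: dose series. No G418 in medium.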
ALDH1A1 block: qHTS Assay for Inhibitors of Aldehyde Dehydrogenase 1 (ALDH1A1); Aldehyde dehydrogenase 1A1 (Homo sapiens), P00352; Purified ALDH1A1, NADH fluorescence, propionaldehyde substrate; Potency, µM (series often up to 75.3 µM), hits mostly inhibitors; actives 7.3% (n = 220,000); AID 1030, 2008; active = well fitted inhibition curve with a large enough effect, not every such curve was filed as active; inconclusive = small, poorly fitted or top-dose-only effect, or another doubt; inactive = no such curve, though single readings can be large or run the other way
Target sequence (P00352 whole entry, looked up): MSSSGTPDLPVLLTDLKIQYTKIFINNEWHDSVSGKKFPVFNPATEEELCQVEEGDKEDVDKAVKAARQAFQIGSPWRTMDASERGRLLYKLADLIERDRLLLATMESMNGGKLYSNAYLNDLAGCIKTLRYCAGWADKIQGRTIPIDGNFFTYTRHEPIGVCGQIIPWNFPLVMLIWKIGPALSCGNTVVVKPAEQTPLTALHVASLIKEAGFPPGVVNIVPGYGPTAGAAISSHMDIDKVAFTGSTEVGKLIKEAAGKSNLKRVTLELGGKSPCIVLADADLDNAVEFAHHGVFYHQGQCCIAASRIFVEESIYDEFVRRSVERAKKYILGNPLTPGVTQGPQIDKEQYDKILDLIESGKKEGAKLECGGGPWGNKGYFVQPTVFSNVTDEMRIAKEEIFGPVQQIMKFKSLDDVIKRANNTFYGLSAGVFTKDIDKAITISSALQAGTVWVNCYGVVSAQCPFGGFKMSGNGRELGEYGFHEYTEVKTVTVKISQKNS
HPGD inh: qHTS Assay for Inhibitors of HPGD (15-Hydroxyprostaglandin Dehydrogenase) | 15-hydroxyprostaglandin dehydrogenase [NAD(+)] (Homo sapiens), P15428 | Potency, µM, most hits filed as inhibitors | purified HPGD, NADH fluorescence kinetic, PGE2 substrate | actives 4.3% (n = 150,000); active = well fitted inhibition curve with a large enough effect, not every such curve was filed as active; inconclusive = small, poorly fitted or top-dose-only effect, or another doubt; inactive = no such curve, though single readings can be large or run the other way
Target sequence (P15428 whole entry, looked up): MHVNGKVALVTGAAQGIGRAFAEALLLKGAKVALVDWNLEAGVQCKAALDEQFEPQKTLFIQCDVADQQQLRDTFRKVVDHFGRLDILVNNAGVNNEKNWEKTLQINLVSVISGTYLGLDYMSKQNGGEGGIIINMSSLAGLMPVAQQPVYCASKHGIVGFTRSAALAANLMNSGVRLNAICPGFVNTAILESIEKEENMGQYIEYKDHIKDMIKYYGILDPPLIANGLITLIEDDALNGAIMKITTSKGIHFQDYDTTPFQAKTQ
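NADH formation kinetics: reaction with 30 uM PGE2 and 1 mM NAD+ (final), 20 nM enzyme, Tris-HCl pH 8 with Tween 20, after 15 min compound preincubation at room temperature. Fluorescence change, last versus first of five reads.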
HTT aggregate: qHTS Multiplex Assay to Identify Dual Action Probes in a Cell Model of Huntington: Aggregate Formation (GFP); Potency, µM (top dose mostly 46.1 µM), most hits filed as inhibitors; actives 1.1% (n = 220,000); PC12 HttQ103-GFP aggregates, Acumen cytometry, 40 h; also: nearly all actives have a fitted effect of over 60% in size
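Compounds (qHTS titration) were added to PC12 cells expressing an ecdysone-driven HTT exon 1 Q103–GFP fusion after induction with 100 nM tebufenozide. Aggregate formation was measured as GFP objects in cell lysates.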
Numbers stand for hits; n = inactive; u = inconclusive; x = no result given; [ ] = remark or other dose. Unless noted, calls follow the shape of the dose curve; as a rule, active = well fitted curve in the direction sought with a large enough effect; inconclusive = small, poorly fitted or top-dose-only effect, or another doubt; inactive = no such curve, though single readings can be large; an effect the other way counts as inactive or inconclusive.

SMILES	JMJD2E inh	CBFb-RUNX1 inh	HTT cytoprotect	ALDH1A1 block	HPGD inh	HTT aggregate
Cc1ccc2c(c1)N(CC(=O)O)C(=O)CO2	n	n	n	n	n	u
O=C(CCCn1c(=O)[nH]c2ccsc2c1=O)N1CCCCC1	n	n	n	n	14.1µM	n
CN(CC(=O)NC1CCCc2ccccc21)C1CCCCC1 (configuration not stated)	n	n	x	u	x	u
COc1ccccc1S(=O)(=O)Nc1ccc(-c2nnc3n2CCCCC3)cc1	n	n	n	u	32µM	n
Cc1sc2ncnc(N/N=C/c3ccc(O)cc3)c2c1C	n	n	n[10 µM]	n	n	n
CCN(CC)c1ccc(-n2c(C)cc(C=O)c2C)cc1	n	n	n[10 µM]	10µM	n	n
COc1ccc(NC(=O)c2cc(-c3ccccc3)oc2C)cc1	n	n	x	u	22.4µM	n
Cc1ccccc1NC(=S)NCCC(c1ccccc1)c1ccccc1	n	n	n	n	n	u
COC(=O)c1ccc(S(=O)(=O)N2CCCN(Cc3cccc(Br)c3F)CC2)n1C	n	n	n[10 µM]	x	x	n[9.22 µM]
CCN(Cc1ccccc1)c1ccc(/C=C(\C#N)c2ccccn2)cc1	u	n	n[10 µM]	14.1µM	x	n
C/C(=N\NC(=O)C(C)Oc1ccc([N+](=O)[O-])cc1)c1ccccn1 (configuration not stated)	u	u	n	n	n	10µM
CCN(CC)c1ccc(/C=N/NC(=O)c2ccco2)c(O)c1	14µM	u	n[10 µM]	x	x	u
Cc1cccc(C(=O)N2CCN(c3ncnc4c3cnn4-c3ccccc3)CC2)c1	n	n	n[10 µM]	10µM	n	u
CCC(CC)NC(=O)CN(c1ccccc1OC)S(=O)(=O)c1cccs1	n	n	n[10 µM]	x	x	n[9.22 µM]
COC1(c2ccccc2)NC(=S)NN=C1c1ccccc1 (configuration not stated)	n	n	n	0.89µM	n	n
CN(C)c1ccc(NC(=S)NC(=O)/C=C/c2ccco2)cc1	n	n	n	n	x	n
COc1ccccc1N1CCN(C(=O)/C=C/c2cccc([N+](=O)[O-])c2)CC1	n	n	n[10 µM]	14µM	x	n[9.22 µM]
Cn1c(C(=O)OC(C(=O)NC2CCCCC2)c2cccnc2)cc2sccc21 (configuration not stated)	n	n	n	n	n	n[9.22 µM]
COc1ccc(Br)cc1C(=O)NC(=S)Nc1ccc(Cl)c(C(=O)O)c1	n	n	n	18µM	x	n
O=C(CSc1cccc[n+]1[O-])Nc1ccc(C(F)(F)F)cc1[N+](=O)[O-]	n	n	n[10 µM]	u	x	n
CCNS(=O)(=O)c1ccc(C(=O)Nc2ccccc2)cc1	n	n	n	n	n	n
COc1ccccc1N1CCN(Cc2nc(-c3ccc(F)cc3)oc2C)CC1	n	n	n	0.4µM	x	n
COc1ccc(-n2c(Cc3cccn3C)nnc2SCC(=O)Nc2cccc(F)c2)cc1	n	n	n[10 µM]	13µM	n	n
NNc1nc2c(F)cc(F)cc2s1	n	n	n[10 µM]	u	n	n
O=S(=O)(NC(=S)NC1CCCCC1)c1ccc(Br)cc1	n	n	x	25.1µM	x	n
SMILES	JMJD2E inh	CBFb-RUNX1 inh	HTT cytoprotect	ALDH1A1 block	HPGD inh	HTT aggregate
CCOC(=O)N1CCN(CC(=O)N2c3ccccc3CC2C)CC1 (configuration not stated)	u	n	n	u	n	n
O=C(CCC(=O)Nc1ccc(F)cc1)N/N=C/c1ccc(O)cc1O	25.1µM	n	n	n	x	u
Cc1ccc(NC(=O)Cn2nc(C)c([N+](=O)[O-])c2C)cc1C	n	n	n	20µM	x	n[9.22 µM]
Cc1nc(SCC(=O)OCc2ccccc2)c(C#N)c(-c2ccccc2)c1C(=O)Nc1ccccc1	u	n	n[10 µM]	20µM	n	n
C=CCn1c(COc2ccccc2)nnc1SCC(=O)N/N=C/c1ccc(C)cc1	n	n	n	u	n	n
CN(Cc1cnccn1)Cc1c(C(=O)N2CCc3ccccc3C2)nc2ccc(Cl)cn12	n	n	n[10 µM]	18µM	x	n[9.22 µM]
C=CCn1c(C(c2ccccc2)c2ccccc2)n[nH]c1=S	n	n	n[10 µM]	n	25µM	n
Brc1cc2c(cc1/C=N/Nc1nc(N3CCCC3)nc(N3CCOCC3)n1)OCO2	n	n	n	14µM	n	u
CC1(C)C[C@@H]2C(=O)CCC3O[C@@]3(C)CCC21 (some centres not stated)	n	x	x	n	n	x
CCCCOc1cc(C(=O)NCCN(CC)CC)c2ccccc2n1	32µM	n	n	n	n	u
C[C@@]12CCC=C[C@H]1[C@H](c1ccc(F)c(/C=C/c3ccccc3)c1)N(Cc1ccccc1)C2=O	u	n	n[10 µM]	x	x	n[9.22 µM]
Oc1ccc(C(=S)N2CCN(Cc3ccccc3)CC2)cc1	n	n	n[10 µM]	x	x	n[9.22 µM]
O=S(=O)(Nc1cnc2ccccc2c1)N1CCCCCC1	n	n	n	u	n	u
COc1ccc(C(=O)CSC2=C(C#N)C3(CCCCC3)C(C#N)=C(N)N2)cc1	n	n	n	8.91µM	x	n
COCCNc1ncnc2ccc(-c3ccc(N(C)C)cc3)cc12	x	x	n	u	x	x
O=C(c1ccc(Cl)cc1)[C@@H]1[C@@H]2C(=O)N(c3ccccc3)C(=O)[C@@H]2C2c3ccccc3C=NN21 (some centres not stated)	n	n	n[10 µM]	u	n	n
CC1(C)CC(=O)CC(=O)/C1=N\Nc1c(Cl)cc(Cl)cc1Cl	n	n	n[10 µM]	6.3µM	n	n
COC(=O)c1ccc(C)c(NC(=O)CCc2cc(OC)c(OC)c(OC)c2)c1	n	n	n[10 µM]	n	n	n
CCCc1cc(C(=O)Nc2sc3c(c2C#N)CCC3)no1	u	n	n[10 µM]	11µM	28µM	n
O=C(Nc1cccc(-c2cnc3ccccc3n2)c1)c1ccco1	u	n	n	25.1µM	n	u
CNc1ccc(Br)cc(C(=O)/C=C/c2ccc(OC)cc2OC)c1=O	u	n	x	u	14µM	n
Cc1cc(C)nc(N/N=C/c2c[nH]c3ccccc23)n1	n	n	n	n	x	n
COC(=O)[C@@]1(Cc2ccccc2)[C@H]2c3cc(C(=O)N(C)C)n(Cc4cc(C)n(C)n4)c3C[C@H]2CN1C(=O)c1ccccc1	n	n	n	n	n	x
COc1ccc(Cl)cc1C(=O)CSc1nnnn1C1CCCCC1	n	n	n[10 µM]	5µM	n	n
Cc1ccc2c(c1)cc(CN(Cc1ccc3c(c1)OCO3)C(=O)c1cnccn1)c1nnnn12	n	n	n	u	n	n
